# Measured values as given in article PMC4336329 (PLoS ONE, 2015).
# About 14,000 (4.5%) of roughly 310,000 compounds showed an effect of 50% or more. Effects have a minus sign here. The sample holds strong results, similar compounds and a random draw of the others, so the mix is not that of the screen.
# Target: human ether-à-go-go-related gene (hERG) potassium channel (human, UniProt Q12809)
# Experiment: primary screen, population patch clamp on CHO cells stably expressing hERG; higher = less effect of the substance
# 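Further: peak tail current of the secondary pulse compared with the same well before compound.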
# Chain of human ether-à-go-go-related gene (hERG) potassium channel (Q12809 whole entry, looked up): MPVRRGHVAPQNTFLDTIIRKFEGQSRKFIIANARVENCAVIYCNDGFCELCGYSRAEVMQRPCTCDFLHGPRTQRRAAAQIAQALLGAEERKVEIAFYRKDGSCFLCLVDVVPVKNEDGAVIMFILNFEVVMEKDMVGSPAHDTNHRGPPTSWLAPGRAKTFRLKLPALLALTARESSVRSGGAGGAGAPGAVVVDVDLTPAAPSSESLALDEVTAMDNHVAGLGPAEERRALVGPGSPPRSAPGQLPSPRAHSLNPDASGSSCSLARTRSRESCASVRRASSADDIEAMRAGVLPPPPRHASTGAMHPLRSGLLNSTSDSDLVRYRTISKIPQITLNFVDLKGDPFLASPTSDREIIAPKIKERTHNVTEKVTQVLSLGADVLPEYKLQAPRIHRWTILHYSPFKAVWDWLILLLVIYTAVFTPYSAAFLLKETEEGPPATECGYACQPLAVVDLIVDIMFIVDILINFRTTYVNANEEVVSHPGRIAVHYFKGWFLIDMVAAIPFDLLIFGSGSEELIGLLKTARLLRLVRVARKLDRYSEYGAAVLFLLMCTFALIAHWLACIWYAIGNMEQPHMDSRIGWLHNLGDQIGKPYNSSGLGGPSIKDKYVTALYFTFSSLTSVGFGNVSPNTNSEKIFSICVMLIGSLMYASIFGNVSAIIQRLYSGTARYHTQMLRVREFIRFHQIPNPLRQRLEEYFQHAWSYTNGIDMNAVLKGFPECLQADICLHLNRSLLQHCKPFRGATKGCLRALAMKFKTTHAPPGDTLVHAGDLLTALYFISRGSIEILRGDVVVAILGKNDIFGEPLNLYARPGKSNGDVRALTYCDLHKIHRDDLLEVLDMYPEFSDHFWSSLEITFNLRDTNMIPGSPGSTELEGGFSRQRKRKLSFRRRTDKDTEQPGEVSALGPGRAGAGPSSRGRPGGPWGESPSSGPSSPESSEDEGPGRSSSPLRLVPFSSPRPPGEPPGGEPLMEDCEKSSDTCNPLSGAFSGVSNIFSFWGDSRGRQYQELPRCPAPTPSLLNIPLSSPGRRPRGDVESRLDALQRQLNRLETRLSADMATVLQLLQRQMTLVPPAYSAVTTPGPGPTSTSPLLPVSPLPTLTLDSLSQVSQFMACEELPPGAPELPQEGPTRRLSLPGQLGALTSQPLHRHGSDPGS
row,Compound,"hERG current change (%, negative = inhibition) at 10uM [%]"
1,COc1cc(C(=O)N[C@@H](Cc2c[nH]c3ccccc23)C(=O)O)cc(OC)c1OC,-53.1
2,O=C(NC1CCCCC1)C1CCC(CNS(=O)(=O)c2ccccc2)CC1 (stereo not shown),10.3
3,COc1ccc(NC(=O)CCOc2ccc(C)cc2)cc1S(=O)(=O)N1CCOCC1,-34.9
4,CC1CC(C)CN(CCC(=O)Nc2ccc(Br)cc2)C1.Cl (stereo not shown),-53.5
5,COc1ccc(C2(O)CN(c3ccc(C)cc3)C3=[N+]2CCCC3)cc1.[Br-] (stereo not shown),-37.5
6,O=C(Nc1cccc2c1CCCC2)C1CCCN(S(=O)(=O)c2cccc3nonc23)C1 (stereo not shown),-1.23
7,CN1CCN(c2ccc(Cl)cc2NC(=O)c2cccc(S(=O)(=O)N(C)C)c2)CC1,-36.9
8,O=C(CCNC(=O)C1CCN(S(=O)(=O)c2ccc(F)cc2)CC1)NCc1ccccc1,2.4
9,Cc1ccc2nc(Cl)c(CN(Cc3cccs3)C(=O)C3CC3)cc2c1,8.82
10,COCCn1c(SCC(=O)N2CCC(C)CC2)nc2c([nH]c3ccccc32)c1=O,-19.8
11,c1csc(C2C3=C(Nc4ncnn42)c2ccccc2OC3)c1 (stereo not shown),11.4
12,CCn1cc(C(=O)NCCc2ccccc2)c(=O)c2cc(S(=O)(=O)N(C)C)ccc21,7.05
13,Cc1ccc(-c2csc3nc(SCC(=O)N(C)C)n(Cc4ccccc4)c(=O)c23)cc1,-26
14,O=C(NCC(c1cccs1)N1CCOCC1)c1cc(-c2ccccn2)nc2ccccc12 (stereo not shown),-23
15,COc1cccc(-c2nnc(SCc3ccc(C#N)cc3)n2Cc2ccco2)c1,-70.3
16,CCn1c(SCC(=O)N/N=C/C(C)=C/c2ccco2)nnc1-c1ccccc1,-55.1
17,Cc1ccc(-n2ncc(C(=O)Nc3ccc(Cl)cc3)c2C2CCNCC2)cc1C.Cl,-71.7
18,CCn1c(SCc2ccc(C(=O)Nc3nccs3)cc2)nnc1-c1ccc(N)cc1,-22.2
19,COc1ccccc1C(CNC(=O)c1cccc(NS(=O)(=O)c2ccc(C)c(F)c2)c1)N1CCCC1 (stereo not shown),-40.9
20,Cc1[nH]n(-c2ccc([N+](=O)[O-])cc2)c(=O)c1C=NCCN1CCN(C(=O)c2ccc(Br)cc2)CC1,-76.6
21,Cc1nccc2c1[nH]c1ccccc12,2.16
22,COC(=O)c1ccccc1NC(=O)COc1ccc(S(=O)(=O)N2CCCC2)cc1C,8.37

row,Compound,"hERG current change (%, negative = inhibition) at 10uM [%]"
1,OCCC1CN(Cc2ccccc2-c2ccco2)CCN1Cc1ccsc1 (stereo not shown),-51
2,COc1cccc(CN2CCN(Cc3cc4ccccc4o3)CC2CCO)c1 (stereo not shown),-10.7
3,CCOC(=O)c1c(-c2ccccc2)oc2ccc(O)c(CN3CCOCC3)c12,-37
4,CCCCOc1ccc(S(=O)(=O)n2c(C)nc3ccccc32)cc1,0.0246
5,Cl.c1ccc(COc2ccccc2CNC23CC4CC(CC(C4)C2)C3)cc1,-83.6
6,CN(c1ccccc1)S(=O)(=O)c1ccc(Cl)c(C(=O)Nc2ccncc2)c1,-5.35
7,Cc1cc(C)c(NC(=O)COC(=O)c2ccc([N+](=O)[O-])s2)c(C)c1,0.0437
8,COc1ccc(C(=O)NC2CC2)cc1OC1CCN(Cc2cnn(C)c2)CC1,-32.7
9,O=C(NCc1ccc(Cl)cc1)C(=O)NCC(c1cccnc1)N1CCN(c2ccc(F)cc2)CC1 (stereo not shown),-45.5
10,COCCNC(=O)C1CC2Cn3c(nc4cc(Cl)c(Cl)cc43)C2N1C (stereo not shown),-26.5
11,O=C(c1ccccc1-c1nc2ccccc2[nH]1)N1CCOCC1,-5.47
12,O=C(Oc1ccc2c3c(c(=O)oc2c1)CCCC3)c1cccs1,-4.43
13,Cc1ccc2nc(-c3ccc(-c4ccccn4)s3)cn2c1,-1.76
14,O=C(OCC(=O)N1CCN(C(=O)c2ccco2)CC1)c1ccccc1OCc1ccccc1,-43.3
15,CCNc1nc(NCC)nc(N(C#N)CCOc2ccccc2)n1,-55.1
16,COc1cnn(-c2cc(Oc3ccc(C)cc3)ncn2)c(=O)c1Cl,2.74
17,O=C(CN1CCC2(CC1)OCCO2)c1ccc2cc[nH]c2c1,-15.2
18,CC(C)=CCN1CCN(Cc2cn(C(C)C)c3ccccc23)CC1CCO (stereo not shown),-10.5
19,CCCOc1ccccc1N/C(=N/c1nc(C)cc(C)n1)NC(=O)COc1ccc(OC)cc1,-10
20,Cn1ccnc1/C(=N\NC(=O)c1ccc(O)cc1)c1cccc([N+](=O)[O-])c1,-22.7
21,N#CC[C@H](Cc1ccccc1)N1CC[C@@H](NC(=O)OCc2ccccc2)CCC1=O,-45.1
22,CCCCCC1CC(CC(=O)NC(=S)Nc2ccc([N+](=O)[O-])cc2)C(=O)O1 (stereo not shown),-0.0907

row,Compound,"hERG current change (%, negative = inhibition) at 10uM [%]"
1,COc1ccc(OC)c(C2CC(=O)c3c([nH]c(C(=O)OCC4CCCO4)c3C)C2)c1 (stereo not shown),3.54
2,C/C(=C\c1ccccc1)C(=O)N1CCN(Cc2ccc3c(c2)OCO3)CC1,-51.6
3,COCC(C)NCc1ccc(C)cc1C (stereo not shown),-14.3
4,CCCn1[nH]cc(SC)c(=O)c1=O,-5.83
5,COc1cccc(OCC(O)CN2CC(C)CC(C)C2)c1.Cl (stereo not shown),-13.5
6,COc1ccc(CCC(C)NCc2cc(OC)cc(OC)c2)cc1 (stereo not shown),-42.3
7,CC(=O)N1c2ccc(S(=O)(=O)N3CCC(C(=O)Nc4cc(C)cc(C)c4)CC3)cc2CC1C (stereo not shown),2
8,Cl.O=C(Nc1cccc(Cl)c1)NC1CCN(C2CCCCC2)C1 (stereo not shown),-56.6
9,CC(C)OCCCn1c(=O)c2ccccc2n2c(CCC(=O)N3CCN(c4ccccn4)CC3)nnc12,-71.1
10,CN1CCN(c2nc(-c3ccccn3)nc3ccccc23)CC1,-51.4
11,O=C(CN1CCN(Cc2ccccc2Cl)CC1)N/N=C/c1ccccn1,-25.8
12,CCOc1ccc(S(=O)(=O)N(CC(=O)NCc2ccncc2)c2ccc(C)cc2)cc1,-56.5
13,Cc1ccc(/C=C(/NC(=O)c2ccccc2)C(=O)NCCc2c[nH]c3ccccc23)o1,-21.3
14,Oc1ccc(Cl)cc1C1=NNC(c2cccs2)C1 (stereo not shown),9.76
15,CC1CN(c2nc3ccccc3cc2-c2ccccc2)CC(C)O1 (stereo not shown),-1.86
16,CC1C(=O)N2CCCc3cc(S(=O)(=O)N(C)Cc4ccccc4)cc1c32 (stereo not shown),-14.7
17,C[C@@H]1CN(C(=O)c2cc(COc3cccc(C(F)(F)F)c3)on2)C[C@H](C)O1,8.11
18,CC(=O)Nc1ccc(NC(=O)C(C)OC(=O)CCCc2c[nH]c3ccccc23)cc1 (stereo not shown),7.68
19,CCCCCCNS(=O)(=O)c1ccc(NC(=O)C2CCCO2)cc1 (stereo not shown),-21.8
20,CCOc1ccc(NC(=O)CSCC(=O)O)cc1,1.8
21,Cc1ccsc1/C=N/NC(=O)c1ccc2nc[nH]c2c1,-2.67
22,C=CCc1cccc(CNc2ccc(S(=O)(=O)Nc3nccnc3OC)cc2)c1O,-9.98

row,Compound,"hERG current change (%, negative = inhibition) at 10uM [%]"
1,Cc1nnsc1C(=O)N1CCCC(N2CCN(c3ccc(F)cc3)CC2)C1 (stereo not shown),-12.3
2,Cc1ccc(OCC(=O)N2CCC(N3CC(C)CC(C)C3)CC2)cc1 (stereo not shown),-45.5
3,CC(C)C(=O)Nc1nnc(SCc2cccc(F)c2)s1,-8.88
4,Cc1cccc(NC(=O)CN(C)CC(=O)NC(c2ccccc2)c2ccccc2)c1C,-30.5
5,CC(=O)Nc1ccc(OCC(O)CN2C(C)CCCC2C)cc1.Cl (stereo not shown),19.1
6,c1ccc2[nH]c(CSc3ncnc4c3oc3ccccc34)nc2c1,-21.4
7,Cc1ccc(CCNC(=O)c2ccc3nc4ccccc4c(=O)n3c2)cc1,6.08
8,Cc1ccc(N2CC(C(=O)NCCS(=O)(=O)N3CCN(c4ccccc4F)CC3)CC2=O)cc1 (stereo not shown),13.2
9,CCN(C(=O)COc1ccccc1[N+](=O)[O-])C1CCS(=O)(=O)C1 (stereo not shown),0.104
10,O=C(CCN1CCN(c2ccccc2)CC1)NNC(=O)Cc1ccccc1Cl,5.76
11,COc1cc(/C(C)=N/N2CCN(c3ccccc3OC)CC2)ccc1O,-9.07
12,CN(C)CCCN(C(=O)c1ccc2c(c1)OCCO2)c1nc2cc3c(cc2s1)OCO3.Cl,-56
13,COc1ccc(NC(=O)CSc2nc3c([nH]c4ccccc43)c(=O)n2C)cc1,0.41
14,Cc1cccc(/C=N/N2CCN(c3ccccc3)CC2)c1,-4.38
15,O=C(NCC(=O)N1CCN(Cc2ccccc2)CC1)c1ccc(Br)cc1,-53.5
16,COc1ccc(NC(=O)CSC2CC(=O)N(c3ccc4c(c3)OCCO4)C2=O)cc1 (stereo not shown),4.54
17,CCC(=O)N1CCN(c2ccc(NC(=O)c3cccs3)cc2)CC1,-0.84
18,CCOC(=O)c1c(C)sc2c1N(C(=O)CN1CCOCC1)c1cc(Cl)ccc1S2,-21.5
19,CCN(CC)c1ccc(C(=O)OCC(=O)Nc2sccc2C#N)cc1,12.2
20,COc1ccc(-n2ncc3c2CC(C)(C)CC3NC(=O)CN2CCOC2=O)cc1 (stereo not shown),-32.9
21,CSCCC1NC(=O)N(CC(=O)N2CCc3ccccc3C2)C1=O (stereo not shown),-1.18
22,O=C(CN1CCN(S(=O)(=O)c2ccccc2)CC1)Nc1ccc2c(c1)OCO2,-44.1
